Hits are enriched below; roughly 19% of the tested compounds scored in any of these assays.
TDP1 cell CPT: DT40-hTDP1 cell growth loss with CPT | chicken DT40 Tdp1-/-;hTDP1 cells + 20 nM CPT, ATP luminescence, 48 h | Potency, µM (doses to about 46.2 µM), inactives show at the highest dose activity change, negative = growth inhibition, actives largely listed as inhibitors | hit rate 12% among 420,000 | AID 686979; note: potency is the fitted concentration of half-maximal effect; nearly all actives have a fitted effect of over 55% in size
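Chicken DT40 Tdp1-/- cells stably complemented with human TDP1 were seeded at 400 cells/well in medium containing 20 nM camptothecin, exposed to pin-transferred compounds, and grown at 37 °C for at least 48 hr. Viability was read as ATP luminescence.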
HT1080NT lethal: kills 2HG-producing HT-1080-NT fibrosarcoma cells. AID 686970. HT-1080-NT fibrosarcoma viability, CellTiter-Glo ATP luminescence, 48 h. hit rate 1.6% among 360,000. Potency, µM (doses to about 46.1 µM), for the others: at the top dose activity, negative = less viability, hits mostly cytotoxic;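 note: NT is the 2HG producing partner of a matched IDH1 knockdown line; potency is the fitted concentration of half-maximal effect; 0% = DMSO-treated cells and -100% = media-only wells without cells; nearly all actives have a fitted effect of over 55% in size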
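Viability by CellTiter-Glo luminescence after 48 h compound exposure at 37C of HT-1080-NT cells (750/well, RPMI, 5% FBS). % activity scaled between DMSO wells and medium-only wells, then curve-fitted and categorized by curve class.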
TDP1 cell noCPT: qHTS for Inhibitors of human tyrosyl-DNA phosphodiesterase 1 (TDP1): qHTS in cells in absence of CPT | DT40 Tdp1-/- hTDP1 cells, no CPT, ATP luminescence, 48 h | Potency, µM (top dose mostly 46.2 µM), for inactives: top-dose activity change, negative = growth inhibition, hits mostly inhibitors | hit rate 15% among 420,000 | AID 686978, 2013; note: potency is the fitted concentration of half-maximal effect; nearly all actives have a fitted effect of over 55% in size
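No-CPT arm: Tdp1-/-;hTDP1 DT40 cells (400/well) plus compounds, incubated ≥48 hr at 37 °C. Readout CellTiter-Glo luminescence.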
HT1080 IDH1KD tx: HT-1080 IDH1 knockdown cell toxicity (counter line); AID 686971; HT-1080 IDH1 knockdown viability, ATP luminescence, 48 h; Potency, µM (highest dose often 46.1 µM), for the others: at the highest dose activity, negative = toxicity, actives largely listed as cytotoxic; hit rate 2% among 360,000;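 note: potency is the fitted concentration of half-maximal effect; 0% = DMSO wells and -100% = cell-free medium wells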
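Knockdown cells (IDH1KD HT-1080) received compounds 2 h after plating at 750 cells/well and were kept 48 h at 37 °C in 5% FBS RPMI. A CellTiter-Glo luminescence read gave % activity for curve fitting.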
IL1B secr inh: inhibitors of inflammasome signaling (IL-1 beta secretion). THP-1 LPS/ATP IL-1B secretion, AlphaLISA, 16 h; active compounds read low. activity change, % at 57.5 µM. hit rate 4.7% among 360,000; in the data active = activity change below about -50%; inconclusive = mostly about -30% to -49%
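THP-1 cells pretreated 1 hr with compounds (up to 57.5 uM final), then stimulated with LPS (250 ng/mL final) plus ATP (1.25 mM final); secreted IL-1B measured by AlphaLISA after 16 hr, decreased signal indicating inhibition.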
* hit, by the source's call; ? = inconclusive; nt = not tested or not shown; ! = repeats disagree; [ ] = remark or other dose. Unless noted, calls come from the whole dose curve; as a rule, active = well fitted curve in the direction sought with a large enough effect; inconclusive = small, poorly fitted or top-dose-only effect, or another doubt; inactive = no such curve, though single readings can be large; an effect the other way counts as inactive or inconclusive. Unless noted, % is set by controls: 0 for no effect and ±100 for the full control effect.

SMILES	TDP1 cell CPT	HT1080NT lethal	TDP1 cell noCPT	HT1080 IDH1KD tx	IL1B secr inh
Ic1ccccc1CN[C@@H]1C2CCN(CC2)[C@@H]1C(c1ccccc1)c1ccccc1	12µM*	18µM*	6.5µM*	21µM*	-50*
CN1CC[C@]23c4c5ccc(O)c4O[C@H]2[C@@H](O)CC[C@H]3[C@H]1C5	-5%[92.5 µM]	nt	8%[92.5 µM]	nt	nt
COc1cc(C2(C#N)CCN(C)CC2)cc(OC)c1OC	-12%	6%	6%	14%	3
O=C(O)Cn1cc(/C=C2\C(=O)NC(=O)N(Cc3ccco3)C2=O)c2ccccc21	0.73µM*	2%	?	-13%	5
C=CCOC(=O)N1Cc2ccccc2-n2nncc2C1	-3%	-3%	-19%	-5%	7
COC(=O)C1=C(c2ccc(F)cc2OCc2ccccc2)C[C@@H]2CC[C@H]1N2C(=O)NCCO	3%	11%	-19%	12%	13
CN(C)CP(=O)(O)CN(C)C=O	1%	15%	-2%	19%	29
CCN1C[C@]2(COC)CC[C@H](OC)[C@@]34C5C[C@@H]6[C@@H](OC)C[C@@]7(OCO[C@@]7([C@@H](O)C23)[C@@H]14)C5[C@H]6OC (some centres not stated)	0%	nt	0%	nt	nt
Cc1noc(C)c1C(=O)N1CCC2(CCCN(CC(C)C)C2)CC1	20%	nt	2%	nt	nt
CCCCNC(=S)N(CCN(CC)CC)Cc1cc2cc3c(cc2[nH]c1=O)OCO3	?	0%	15µM*	0%	?
Cc1c2cnn(CC(=O)N3CCC4(CC3)OCCO4)c(=O)c2c(C)n1Cc1ccc(F)cc1	-22%	2%	?	-3%	-2
O=C(Cc1ccccc1)Oc1ccc([N+](=O)[O-])cc1	-23%	1%	-20%	0%	9
COc1ccc(-n2c(O)c(C=Nc3c(C)n(C)n(-c4ccccc4)c3=O)c(=O)[nH]c2=O)cc1	-21%	-1%	-9%	-7%	7
Cc1sc2ncn(CC(=O)NCC(=O)N3CCC4(CC3)OCCO4)c(=O)c2c1C	2%	11%	-10%	10%	17
O=C(CCl)c1ccc(O)c(O)c1	?	nt	11µM*	nt	nt
O=C(CSc1oc(-c2ccccc2)nc1S(=O)(=O)c1ccc(Cl)cc1)Nc1ccc(F)cc1	10µM*	nt	?	nt	nt
CCN1C[C@]2(C)CC[C@H](O)[C@@]34C5C[C@@H]6[C@@H](OC)C[C@@](O)(C5[C@H]6O)[C@@H](CC23)[C@@H]14 (some centres not stated)	6%	nt	3%	nt	nt
CSCCC(c1nnnn1-c1ccc2c(c1)OCCO2)N1CCC(n2c(=O)[nH]c3ccccc32)CC1 (configuration not stated)	7.3µM*	?	7.3µM*	?	?
Brc1ccccc1	17%	-3%	17%	-3%	-20
COc1ccccc1CN1CCN(C(=O)COc2cccc(C)c2)CC1	?	0%	21µM*!	-2%	-6
Clc1ccc2c(c1)C(c1ccccc1Cl)=NCc1nnc(N3CCN(CCSc4ccccc4)CC3)n1-2	26µM*	-5%	?	-8%	28
O=[N+]([O-])c1ccc(Cl)c(Cl)c1Cl	3%	0%	-3%	1%	-19
CCOc1ccc(NC(=O)CSc2oc(-c3ccccc3)nc2S(=O)(=O)c2ccc(Cl)cc2)cc1	7.3µM*	nt	21µM*	nt	nt
CC(C)(C)c1ccc(C(=O)Nc2ccc3nc(SCC(=O)N4CCCC4)sc3c2)cc1	8.2µM*	nt	4.1µM*	nt	nt
CCOC(=O)c1cccc(-[n+]2c(-c3ccccc3)cc(-c3ccccc3)cc2-c2ccccc2)c1	1.6µM*	?	1.6µM*	18µM*	-67*
Cc1c(NC(=O)C(C)OC(=O)Cc2ccccc2)c(=O)n(-c2ccccc2)n1C (configuration not stated)	3%	12%	3%	-2%	5
CN1OC[C@@H]2CN[C@H](c3ccc(Br)cc3)C[C@@H]21	-20%	6%	-17%	-1%	5
COC(=O)C1=C(c2c(C)noc2C)C[C@@H]2CC[C@H]1N2C(=O)NC1CCCCC1	13%	0%	0%	4%	31
